From PubChem BioAssay AID651658 (Broad Institute, 2012)
Screen size: about 340,000 compounds; about 5,100 (1.5%) were called active. The sample holds actives, similar compounds and a random draw of the others, so the mix is not that of the screen. Values without a mark were called inactive.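 The calls were made as follows: active = mean Tm shift, scaled 0 neutral to 100 positive control, at about 1.3% or above, every replicate too (limit read from the data); inconclusive = no clear call, values can overlap the other calls; inactive = the rest.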

Target: Fibroblast growth factor 22 (Homo sapiens) (UniProt Q9HCT0)
Sequence (Q9HCT0 whole entry, looked up): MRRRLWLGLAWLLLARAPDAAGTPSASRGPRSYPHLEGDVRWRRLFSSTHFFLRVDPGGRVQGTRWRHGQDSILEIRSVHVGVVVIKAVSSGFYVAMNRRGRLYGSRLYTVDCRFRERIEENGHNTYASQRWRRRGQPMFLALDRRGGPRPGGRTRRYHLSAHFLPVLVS
Experiment: binders of human FGF22 protein, primary screen, FGF22 synaptogenesis inhibitor project, biophysical, thermal shift, single point (AID 651658)
Conditions: recombinant FGF22 thermal shift, SYPRO orange fluorescence; at 9.99 µM; stronger effect = higher value; percent of sucrose octasulfate shift, DMSO zero

SMILES | activity (Tm shift, normalised)
CCOc1ccc(-c2cc(C(=O)N/N=C/c3ccc(O)cc3)c3ccccc3n2)cc1 | 0.307%
O=C1C[C@@](C(=O)NCC(F)(F)F)(c2ccc([N+](=O)[O-])cc2)[C@@H](c2ccc(CO)cc2I)N1C1CCCCC1 | 0.18%
COc1ccccc1N(CC(=O)Nc1ccccc1C(=O)N1CCCC1)S(C)(=O)=O | 41.8%
O=C(CSc1ccccc1)Nc1ccc(C(=O)Nc2cccc(O)c2)cc1 | 42.3%
CCNC(=O)Nc1ccc2c(c1)C(=O)N(C)[C@@H]1CC[C@H](CC(=O)NC3CCCCC3)O[C@H]1CO2 | -0.109%
COc1ccccc1C(=O)Nc1ccc(Nc2ccccc2)cc1 | -0.034%
Cc1ccc(S(=O)(=O)N(C)C[C@@H]2Oc3c(NC(=O)C4CC4)cccc3C(=O)N([C@H](C)CO)C[C@@H]2C)cc1 | 0.051%
Cc1ccc(NC(=O)c2cccnc2C(=O)Nc2ccc(C)cc2)cc1 | 0.363%
CCCNC(=O)N(C)C[C@@H]1Oc2ncc(-c3cccc(C#N)c3)cc2C(=O)N([C@@H](C)CO)C[C@H]1C | 0.077%
COc1cc(OC)cc(-c2nnc(N(C)C(=O)c3ccncc3)s2)c1 | -0.259%
CN1C[C@H](O)COC[C@H]2O[C@H](CC(=O)NC3CCC3)CC[C@@H]21 | 0.225%
CO[C@H]1CN(C)C(=O)c2cc(NC(=O)c3nc4ccccc4s3)ccc2OC[C@H](C)N(Cc2cccnc2)C[C@@H]1C | -0.365%
C[C@H](CO)N1C[C@H](C)[C@@H](CN(C)C(=O)C2CCOCC2)Oc2cc(-c3ccc(C(=O)N(C)C)cc3)ccc2S1(=O)=O | -0.068%
CCNC(=O)c1cc2c(c(-c3cccc(C4=CCCC4)c3)n1)[C@H](CCO)N([S@@](=O)C(C)(C)C)C2 | 0.297%
CCc1nnc(NS(=O)(=O)c2ccc(NC(=S)NC(=O)/C=C/c3cccs3)cc2)s1 | 43.7% (active)
CNC[C@H]1Oc2ccc(NC(=O)C3CCCCC3)cc2C(=O)N([C@H](C)CO)C[C@@H]1C | -0.27%
Cc1cccc(C)c1NC(=S)N1CCCCCC1 | -0.275%
COc1ccc(S(=O)(=O)Nc2ccc3c(c2)C(=O)N([C@@H](C)CO)C[C@H](C)[C@H](CN(C)Cc2ccc(C(=O)O)cc2)OCCCC[C@@H](C)O3)cc1 | 2.26% (active)
COC(=O)C1=C(N)Oc2c(oc(CO)cc2=O)C1c1c(F)cccc1Cl (stereo not given) | 43.6% (active)
Cc1cccc(-c2ccc([C@@H]3[C@@H](CO)N4CCCCN(S(=O)(=O)c5cccs5)C[C@H]34)cc2)c1 | -0.206%
O=C(CSc1nnc(-c2ccncc2)o1)NCc1ccc(Cl)cc1 | 43.9% (active)
Oc1cccc2cc(-c3ccncc3)cnc12 | 43.2% (active)
O=C(NN1C(=O)C2C3C=CC(O3)C2C1=O)c1ccncc1 (stereo not given) | 0.125%
Cc1cc(C)cc(NC(=O)C2CCCN(S(=O)(=O)c3ccc4[nH]c(=O)ccc4c3)C2)c1 (stereo not given) | -0.297%
C[C@H]1CN([C@@H](C)CO)C(=O)Cc2cc(NS(=O)(=O)c3cn(C)cn3)ccc2O[C@@H]1CN(C)C(=O)Nc1ccc2c(c1)OCO2 | -0.296%

SMILES | activity (Tm shift, normalised)
O=C(C[C@@H]1C[C@H]2c3cc(NC(=O)NC4CCCC4)ccc3O[C@H]2[C@@H](CO)O1)NC1CCCCC1 | -0.272%
Cc1ccc(C)n1NC(=O)c1ccc([N+](=O)[O-])cc1 | 0.235%
O=C(C[C@H]1C(=O)N(c2ccc(F)c(F)c2)C[C@@H]1Cc1ccccc1)Nc1ccccc1 | -0.246%
CC=Cc1ccc2n(c1=O)C[C@@H]1[C@@H](CO)[C@H](C(=O)N(C)C)[C@H]2N1CCc1ccccc1 (mixture of isomers) | -0.034%
CC(C)c1ccc(C2C(C#N)=C(N)Oc3c2oc(CO)cc3=O)cc1 (stereo not given) | -0.049%
COC(=O)Cc1c(-c2[nH]c3ccccc3c2CC(=O)OC)[nH]c2ccccc12 | -0.112%
C[C@@H]1CN([C@H](C)CO)C(=O)c2cc(NC(=O)Nc3cccc4ccccc34)ccc2O[C@H]1CN(C)C(=O)Nc1ccccc1 | -0.15%
C[C@@H](NC(=O)C[C@H]1C=C[C@H](NC(=O)C2CCOCC2)[C@H](CO)O1)c1ccccc1 | -0.059%
O=C(CC(=O)c1cccnc1)c1ccccc1 | -0.031%
N#Cc1cnn2cc(CCN3CCOCC3)c(-c3ccc(F)cc3)nc12 | 43.1% (active)
COc1cccc(S(=O)(=O)N2[C@@H]3CNC[C@H]2C3c2ccc(-c3cccc(C(=O)N(C)C)c3)cc2)c1 (stereo not given in full) | 0.014%
COC(=O)C[C@@H]1CC[C@H]2[C@H](COc3ccc(NC(=O)c4cccs4)cc3C(=O)N2C)O1 | -0.323%
CNC[C@@H]1Oc2ccc(NC(=O)C3CCCCC3)cc2C(=O)N([C@@H](C)CO)C[C@H]1C | 1.59% (active)
C[C@H]1CN([C@@H](C)CO)C(=O)Cc2cc(NC(=O)Cc3cn(C)c4ccccc34)ccc2O[C@H]1CN(C)Cc1ccccc1 | 1.01%
CN(C)CC(=O)N1CCCCN2[C@@H](CO)[C@H](c3ccc(-c4cccnc4)cc3)[C@@H]2C1 | 0.193%
O=C(C[C@H]1C[C@H]2c3cc(NC(=O)C4CCOCC4)ccc3O[C@H]2[C@@H](CO)O1)NCCN1CCCCC1 | 0.018%
COc1ccc(Cl)cc1NC(=O)CN(C)C(=O)c1cc(-c2cccs2)nn1-c1ccccc1 | 0.161%
CCN(CC)S(=O)(=O)c1ccc(Cl)c(C(=O)NCCN2CCOCC2)c1 | -0.116%
CCOc1ccc2sc(NS(=O)(=O)c3ccc(N)cc3)nc2c1 | 0.571%
O=C(COC(=O)c1cc(-c2cccs2)nn1-c1ccccc1)Nc1cc([N+](=O)[O-])ccc1Cl | 43.8% (active)
O=C(N[C@@H]1C=C[C@H](CC(=O)N2CCCCC2)O[C@H]1CO)c1cccc(F)c1 | 2.12% (active)
N#CCSc1nc(-c2ccccc2)nc2ccc(F)cc12 | -0.193%
Cc1ccc(NC(=O)CSc2nnc(CNC(=O)c3ccccc3F)o2)cc1 | 44% (active)
O=C(Nc1cc(F)ccc1F)N1C[C@H]2[C@@H](c3ccccc31)[C@@H](CO)N2C(=O)c1ccccc1 | 0.029%
COc1ccc(CN(C)C[C@H]2OCCCC[C@@H](C)Oc3ccc(NS(=O)(=O)c4ccccc4)cc3C(=O)N([C@@H](C)CO)C[C@@H]2C)cc1 | 0.068%

SMILES | activity (Tm shift, normalised)
CO[C@@H]1CN(C)C(=O)c2ccc(NC(=O)NC(C)C)cc2OC[C@H](C)N(Cc2ccc(-c3ccccn3)cc2)C[C@H]1C | 0.425%
C[C@H](CO)N1C[C@H](C)[C@H](CN(C)S(=O)(=O)c2ccccc2C#N)OCc2cn(nn2)CCCC1=O | -0.183%
COC(=O)c1c(C)[nH]c(C)c1-c1ccc([N+](=O)[O-])cc1 | 0.028%
CO[C@H]1CC[C@@H]2CCOc3c(C#N)cccc3C(=O)N(C)CCCC(=O)N(C)C[C@@H]1O2 | 0.064%
Cc1cc(C)n(-c2nnc(N3CCN(c4ccccc4)CC3)nn2)n1 | 0.536%
Cc1nnc(SC(C(=O)Nc2cc(Cl)cc(Cl)c2)c2ccccc2)[nH]c1=O (stereo not given) | 1.39% (active)
NS(=O)(=O)c1cccc(NC(=O)COC(=O)c2cc([N+](=O)[O-])ccc2N2CCCC2)c1 | 1.34% (active)
O=C(NCCN1CCOCC1)c1ccc2c(c1)N(Cc1cccc(Cl)c1)C(=O)c1ccccc1S2(=O)=O | -0.426%
COc1cccc(CNC(=O)C[C@@H]2C=C[C@@H](NC(=O)C3CCC3)[C@@H](CO)O2)c1 | 0.068%
Cc1ccc2[nH]cc(CCNC(=O)c3ccc([N+](=O)[O-])cc3)c2c1 | 43.1% (active)
CC(C)c1cc(C(=O)NC2CCCCCC2)c2ccccc2n1 | -0.159%
Cc1ccc(C(=O)N/C(=C/c2cccs2)C(=O)N2CCCCC2)cc1 | 0.095%
CCCC#Cc1cnc2c(c1)C(=O)N([C@H](C)CO)C[C@H](C)[C@H](CN(C)C(=O)Cc1ccncc1)O2 | 0.077%
NS(=O)(=O)c1ccc(NC(=O)COC(=O)CCc2c[nH]c3ccccc23)cc1 | 43.3% (active)
COc1cccc(-c2ccc3c(c2)[C@@H]2[C@@H](CCN2S(=O)(=O)C2=NC(C)C=N2)[C@@H](CO)N3C)c1 (stereo not given in full) | -0.294%
O=C(C[C@H]1C=C[C@H](NC(=O)Nc2cc(F)ccc2F)[C@H](CO)O1)Nc1ccccc1 | 0.041%
CC(=O)O[C@]1(C(C)=O)CC[C@H]2[C@@H]3C=C(C)C4=CC(=O)CC[C@]4(C)[C@H]3CC[C@@]21C | -0.13%
COc1ccc(C(=O)COC(=O)c2c(C)noc2C)cc1Cl | 44% (active)
C[C@H]1CN([C@@H](C)CO)C(=O)c2cc(-c3cccnc3)cnc2O[C@@H]1CN(C)C(=O)C1CC1 | 0.138%
O=C(C1CCOCC1)N1CC2(C1)[C@H](c1ccccc1)[C@H](CO)N2Cc1ccc(Cl)cc1 | -0.232%
CO[C@H]1CN(C)C(=O)c2cc(NC(=O)Nc3ccc4c(c3)OCO4)ccc2OC[C@@H](C)NC[C@@H]1C | -0.132%
N#C[C@@H]1[C@@H](c2ccccc2)[C@@H](CO)N1C(=O)c1cc(Cl)cc(Cl)c1 | -0.146%
CC(=O)N(C)C[C@@H]1Oc2cc(-c3ccncc3)ccc2S(=O)(=O)N([C@@H](C)CO)C[C@H]1C | -0.496%
CS(=O)(=O)N1CC(=O)N2[C@@H](CO)[C@@H](c3ccc(C#CCC4CCCC4)cc3)[C@@H]2C1 | -0.002%
O=C(Oc1ccc(C(=S)N2CCOCC2)cc1)c1ccc(F)cc1 | -0.154%
